Hits are enriched below; roughly 7.9% of the tested compounds scored in any of these assays.
PLAP act = activates human placental alkaline phosphatase; purified PLAP enzyme, luminescent substrate read-out; stronger effect = higher value; activation fold at 20 µM; actives 1.2% (n = 96,000); AID 696; in the data active = activation fold above about 2
Target sequence (P05187 whole entry, looked up): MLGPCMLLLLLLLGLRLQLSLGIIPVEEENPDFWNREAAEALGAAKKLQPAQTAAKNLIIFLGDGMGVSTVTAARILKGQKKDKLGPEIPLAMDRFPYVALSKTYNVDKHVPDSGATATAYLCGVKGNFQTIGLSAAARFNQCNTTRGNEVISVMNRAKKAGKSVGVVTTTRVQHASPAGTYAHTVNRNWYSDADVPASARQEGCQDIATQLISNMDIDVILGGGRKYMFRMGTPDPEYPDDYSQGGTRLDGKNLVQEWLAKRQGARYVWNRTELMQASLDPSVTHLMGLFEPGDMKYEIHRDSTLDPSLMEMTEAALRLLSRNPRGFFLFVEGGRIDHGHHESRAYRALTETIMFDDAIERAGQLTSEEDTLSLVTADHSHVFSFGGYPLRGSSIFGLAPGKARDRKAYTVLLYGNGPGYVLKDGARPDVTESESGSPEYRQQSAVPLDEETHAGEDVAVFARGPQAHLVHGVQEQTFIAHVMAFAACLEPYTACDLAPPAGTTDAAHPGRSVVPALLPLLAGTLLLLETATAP
HER2 expr 66K = lowers expression of human Her2 kinase. SKBR-3 HER2 protein level, AlphaScreen, 18-24 h; stronger effect = lower value. HER2 level % of control, % at 10 µM. AID 645. actives 0.69% (n = 65,000);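 active = HER2 level under 5% of the carrier-only control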;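 also: 100% = DMSO carrier and 0% = 500 nM PU-H71 HSP90 inhibitor; lower value means stronger loss of Her2 protein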
M1 ag = M1 muscarinic receptor agonism; AID 626; B-score at 10 µM; CHO-M1 cells, Fluo-4 calcium fluorescence, agonist mode; stronger effect = higher value; actives 3% (n = 64,000);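 active = fluorescence rise, raw or as B-score row- and column-corrected plate score, outside the 99.7% band of its plate's samples, either direction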
Cav3 T inh = inhibitors of human Cav3.2 T-type calcium channel. O95180. actives 4% (n = 100,000). B-score at 10 µM. Cav3.2-expressing cells, Fluo-4 calcium fluorescence FDSS; stronger effect = lower value;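 active = single-dose well whose peak fluorescence ratio is a statistical outlier from its plate by either plate-standardised score or position-corrected B-score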
M1 antag = antagonists of rat M1 muscarinic receptor. P08482. CHO-M1 cells, Fluo-4 calcium, ACh EC80 antagonist mode; stronger effect = lower value. B-score at 10 µM. actives 3.4% (n = 64,000);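 active = calcium fluorescence response, raw or row-and-column corrected B-score, differing from the plate sample mean either way at a set confidence level, mostly lower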
M1 antag confirm = M1 muscarinic receptor (rat) antagonism, confirmed | shares compounds with M1 antag | CHO-M1 cells, Fluo-4 calcium, ACh EC80 antagonism; stronger effect = lower value | actives 43% (n = 1,700) | calcium response (max-min fluorescence) at 10 µM;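 active = calcium response below the same-plate mean of wells given acetylcholine alone at its 80%-effect dose, minus 3 SD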;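 also: raw fluorescence intensity difference in arbitrary instrument units and not normalized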
mGluR4 antag = acts on human mGluR4 in M1 antagonist selectivity test | shares compounds with M1 antag | CHO-mGluR4 calcium flux, Fluo-4 fluorescence, glutamate EC80; stronger effect = lower value | fluorescence response (max-min) at 10 µM | actives 0.9% (n = 1,700) | AID 678;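 active = fluorescence response below the plate's average for near-maximal glutamate wells, less 3 SD of those wells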;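 also: raw unnormalized fluorescence span taken in the window right after glutamate addition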
An asterisk follows results filed as active; · = no result given.

SMILES | PLAP act | HER2 expr 66K | M1 ag | Cav3 T inh | M1 antag | M1 antag confirm | mGluR4 antag
CNc1nc(N)c(C(=O)C(C)(C)C)s1 | 1 | 101.5 | 1.23 | 0.0786 | -1.84* | 599 | 260
CC(C)c1nc2oc3c(N4CCNCC4)ncnc3c2c2c1CCC2 | · | 25.9 | -1.02 | · | -2.89* | 292* | 243
COC(=O)c1[nH]c2ccccc2c1NC(=O)CN1CCC(C(N)=O)(N2CCCCC2)CC1 | 1.2 | 75.8 | 1.31 | 1.14 | -2.55* | 550 | 191
CCOC(=O)Nc1ccc2c(c1)N(C(=O)OCCN(C)C)c1ccccc1CC2 | 1.6 | 83.9 | 3.39 | 1.88 | -3.31* | 294* | 220
Cc1c(C(=O)NCc2cccnc2)oc2ccc(S(=O)(=O)N3CCCCCC3)cc12 | 1.6 | 161.1 | -0.733 | -0.68 | -1.64* | 617 | 268
Cc1nc2cc(CO)ccc2n1C | 0.9 | 61.3 | -0.0849 | 0.00339 | -5.09* | 670 | 262
O=C(Nc1ccc(OCC(=O)N2CCN(S(=O)(=O)c3ccccc3)CC2)cc1)c1ccco1 | 1.4 | 96.2 | -0.601 | 0.217 | 0.684 | · | ·
CC(=O)c1ccc(N2CCN(C(=S)Nc3cccc(F)c3)CC2)cc1 | 0.9 | · | · | 0.00942 | · | · | ·
Cc1ccc2oc(=O)c3cnn(CC(=O)Nc4cc(-c5cccc(F)c5)no4)c3c2c1 | · | · | · | 0.16 | · | · | ·
COC(=O)c1ccc(CSc2ccc3nnc(-c4cccc(F)c4)n3n2)o1 | 1.1 | 106.9 | -0.257 | 1.17 | -9.18* | 216* | 205
CCOC(=O)c1ccc2ncc(C(=O)OCC)c(NCCCN3CCOCC3)c2c1 | 1.5 | 90.0 | 0.266 | -0.32 | -4.62* | 405* | 242
CCNC(=S)NNC(=O)c1cccs1 | 1.9 | · | · | 1.05 | · | · | ·
CCn1c(=O)cc(SCC(=O)Nc2ccccc2N2CCN(C)CC2)c2ccccc21 | · | 113.6 | -0.0436 | · | -0.0216 | · | ·
CCc1cc2c(=O)c(-c3cnn(-c4ccccc4)c3)coc2c(CN2CCOCC2)c1O | 1 | 86.0 | 0.748 | -1.66 | -4.19* | 528 | 193
CCC(Sc1ncnc2c1nnn2-c1ccc(F)cc1)C(=O)OC (centres undefined) | 1 | 77.0 | -0.127 | -0.00747 | -2.77* | 640 | 243
COc1cc(N2CN=c3s/c(=C\c4ccccn4)c(=O)n3C2)cc(OC)c1OC | 1.6 | 103.2 | -0.446 | -1.19 | 0.0267 | · | ·
COC(=O)c1ccc(CSc2nnnn2C)o1 | 0.8 | 91.2 | -0.453 | 0.63 | -3.14* | 399* | 257
COc1ccc(-n2nnnc2S(=O)(=O)Cc2ccc(C(=O)O)cc2)cc1 | 1.3 | 36.4 | -1.49 | 0.817 | -0.00917 | · | ·
CC(Oc1ccccc1)C(=O)N1CCC2(CC1)Oc1ccc(F)cc1C(=O)C21CC(c2ccc(Cl)cc2)=NO1 (centres undefined) | · | · | · | -2.77 | · | · | ·
Cc1cc(=O)oc2cc(OCc3nnc(-c4ccccc4Br)o3)ccc12 | 0.9 | 121.2 | 0.192 | 1.5 | 0.791 | · | ·
Cc1c(C(=O)N2CCCc3ccccc32)oc2ccc(S(=O)(=O)N3CCOCC3)cc12 | 1.3 | 91.7 | 0.72 | -1.57 | -2.21* | 614 | 264
CC(C)NC(=O)c1nc2ccccc2s1 | 0.8 | 84.1 | -0.321 | 0.945 | 0.161 | · | ·
CCOC(=O)c1cnc2ccccc2c1NCCO | 0.9 | 67.6 | 1.3 | -0.111 | -2.92* | 409* | 212
CCCCP(=O)(CCCC)c1ccccc1C(=O)O | 1.1 | 74.4 | 0.262 | · | -3.73* | 666 | 172
O=C1CC(N2CCC(c3nc4ccccc4s3)CC2)C(=O)N1 (centres undefined) | 1.5 | 78.9 | 0.0484 | -0.172 | -1.71* | 664 | 183
SMILES | PLAP act | HER2 expr 66K | M1 ag | Cav3 T inh | M1 antag | M1 antag confirm | mGluR4 antag
Cn1c(=O)[nH]c(=O)c2c1nc(CN1CCN(c3cccc(Cl)c3)CC1)n2Cc1ccccc1Cl | 1.6 | 74.2 | -0.407 | -0.433 | -0.0748 | · | ·
Cc1ccnc2nc(C(=O)N3CCN(S(=O)(=O)c4ccccc4)CC3)nn12 | 1 | 120.2 | -0.232 | 0.0716 | 0.107 | · | ·
Brc1ccc(-c2cnc(-c3cccs3)o2)cc1 | 1.1 | 33.7 | -0.335 | 0.193 | 0.613 | · | ·
Cc1ccc(N2C(=O)CC3(CC4C=CC3C4)C2=O)cc1 (centres undefined) | 0.8 | 99.5 | 0.0882 | 0.854 | 0.54 | · | ·
CCOC(=O)C1CCN(CC(O)COc2ccc(C(=O)CC)cc2)CC1 (centres undefined) | 1.2 | 108.9 | -0.198 | 1.4 | -3.31* | 569 | 212
CCN(CC)c1ccc(NC(=O)COc2ccc(C)cc2)cc1 | 0.9 | 95.1 | -0.126 | 0.686 | -0.568 | · | ·
CCOC(=O)C1CCCN(C(=O)c2cccs2)C1 (centres undefined) | 0.8 | 109.8 | 0.15 | 0.484 | 0.19 | · | ·
CC(C)(C)c1ccc(OC(=O)Cn2c(C(F)(F)F)nc3ccccc32)cc1 | 1 | · | · | · | · | · | ·
C=CCn1c(COc2ccc(Cl)cc2)nnc1SCC(=O)N1CC(=O)Nc2ccccc21 | 1.6 | 84.2 | 0.195 | -1.97 | -0.927* | 537 | 237
CC(C)COc1ccc(C(=O)CCN2CCCCC2)cc1 | 1.5 | 84.0 | -0.207 | 0.0539 | -6.98* | 278* | 199
Cc1ccc(-n2c(C)cc(C(=O)CSc3nnnn3C)c2C)cc1 | 1.7 | 84.7 | -0.193 | -2.46 | -1.76* | 574 | 222
O=C(CN(c1ccc(F)cc1)S(=O)(=O)c1ccc2c(c1)OCCO2)NCc1ccccc1 | 0.9 | · | · | 1.28 | · | · | ·
OC(COc1ccc(C2C=CCC2)cc1)CN1CCCCC1 (centres undefined) | 1.2 | 84.7 | -1.09 | 0.884 | -4.08* | 422* | 246
CCN1C(=O)C(C)S/C1=N\S(=O)(=O)c1ccc(Cl)s1 (centres undefined) | 1 | 77.3 | -0.446 | -1.99 | -0.122 | · | ·
CCOC(=O)N1CCN(C(=O)c2oc3ccc(S(=O)(=O)N4CCCCCC4)cc3c2C)CC1 | 1.4 | 130.9 | -0.151 | 1.95 | -1.96* | 598 | 236
CC(c1nnc(SCC(=O)NC(=O)NCc2ccco2)n1-c1ccc(Cl)cc1)N(C)C (centres undefined) | 1.7 | 104.2 | 0.00595 | 0.199 | 0.0512 | · | ·
Cc1c(C(=O)N(C)Cc2ccccc2)oc2ccc(S(=O)(=O)N3CCCC3)cc12 | 1.7 | 158.1 | 2.54 | -3.96 | -2.33* | 590 | 249
CCCC(C)c1nnc(NC(=O)C2CCCO2)s1 (centres undefined) | 1.2 | 97.4 | 0.735 | 0.0149 | -3.5* | 198* | 246
COC(=O)c1cc(Br)ccc1-c1ccc(/C=N/n2nnnc2N)o1 | 0.8 | 63.6 | 1.85 | -0.00601 | -5.02* | 450 | 206

Screening results: PubChem BioAssay, several laboratories
